Reference: PubChem BioAssay
Calls of active or inactive are those of the source. Unless noted, how the calls were made is not given here.

Assays:
[1] = compounds binding Alexa647 anti-His antibody – biochemical, small-molecule microarray, 635 nm fluorescence, artefact control for SMM control protein annotation, primary screen (AID 1128); details: higher = more signal;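 further: score merges feature fluorescence with signal-to-noise for each printed compound spot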
[2] = system: Human papillomavirus type 1a E7 protein (residues 1-88); experiment: HPV1a E7 small-molecule binders, primary screen, biochemical, small-molecule microarray, residues 1-88, 635 nm (AID 1129); details: small-molecule microarray binding, fluorescence 635 nm; higher = more signal
[3] = target: Focal adhesion kinase 1 (Homo sapiens) (UniProt Q05397); experiment: PTK2 protein binding on printed compound slides – biochemical, small-molecule microarray, 635/667 nm fluorescence, BSA, DTT, primary screen (AID 1130); details: 635 nm fluorescence, higher = more signal;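 further: composite of spot emission at 667 nm and signal to noise over triplicate slides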
Sequence of Focal adhesion kinase 1 (Homo sapiens) (Q05397 whole entry, looked up): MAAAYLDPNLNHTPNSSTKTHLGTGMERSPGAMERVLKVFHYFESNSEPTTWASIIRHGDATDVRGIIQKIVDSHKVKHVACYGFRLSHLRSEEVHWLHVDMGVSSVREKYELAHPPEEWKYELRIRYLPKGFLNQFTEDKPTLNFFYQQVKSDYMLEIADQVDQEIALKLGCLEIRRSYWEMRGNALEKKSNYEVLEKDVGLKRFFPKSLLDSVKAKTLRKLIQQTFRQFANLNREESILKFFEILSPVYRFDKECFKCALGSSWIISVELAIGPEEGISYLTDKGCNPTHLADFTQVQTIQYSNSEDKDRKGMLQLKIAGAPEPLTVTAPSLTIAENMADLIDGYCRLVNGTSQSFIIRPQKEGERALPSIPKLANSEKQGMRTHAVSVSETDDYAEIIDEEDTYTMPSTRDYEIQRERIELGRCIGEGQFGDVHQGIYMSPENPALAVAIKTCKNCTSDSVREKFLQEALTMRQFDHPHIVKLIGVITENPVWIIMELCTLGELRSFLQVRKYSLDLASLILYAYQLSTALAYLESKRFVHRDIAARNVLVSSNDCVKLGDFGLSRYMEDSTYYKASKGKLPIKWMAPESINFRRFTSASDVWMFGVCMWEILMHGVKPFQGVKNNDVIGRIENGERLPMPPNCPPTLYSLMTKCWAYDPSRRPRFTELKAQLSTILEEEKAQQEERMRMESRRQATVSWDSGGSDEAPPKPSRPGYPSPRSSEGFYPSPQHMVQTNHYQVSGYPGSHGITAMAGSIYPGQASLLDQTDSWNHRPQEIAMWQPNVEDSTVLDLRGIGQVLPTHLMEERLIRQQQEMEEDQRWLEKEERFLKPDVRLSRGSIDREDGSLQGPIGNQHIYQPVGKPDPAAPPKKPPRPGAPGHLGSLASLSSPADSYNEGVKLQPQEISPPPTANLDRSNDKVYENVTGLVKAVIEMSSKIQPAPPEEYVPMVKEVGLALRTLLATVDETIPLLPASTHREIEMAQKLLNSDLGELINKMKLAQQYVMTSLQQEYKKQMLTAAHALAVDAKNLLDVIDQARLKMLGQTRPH

[4] = system: Fibrinogen (Alexa647-labelled); experiment: Alexa647-fibrinogen binding to printed small molecules – biochemical, small-molecule microarray, 635/667 nm fluorescence, artefact control for SMM control-protein annotation, profiling panel (AID 1131); details: fibrinogen-A647 binding fluorescence, higher = more signal;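 further: z-score merges 667 nm fluorescence with per-spot signal-to-noise over triplicate slides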
[5] = target: Follistatin (Homo sapiens) (UniProt P19883); experiment: FST protein binding to printed compounds – biochemical, small-molecule microarray, 635/667 nm fluorescence, primary screen (AID 1132); details: 635 nm fluorescence, higher = more signal
Sequence of Follistatin (Homo sapiens) (P19883 whole entry, looked up): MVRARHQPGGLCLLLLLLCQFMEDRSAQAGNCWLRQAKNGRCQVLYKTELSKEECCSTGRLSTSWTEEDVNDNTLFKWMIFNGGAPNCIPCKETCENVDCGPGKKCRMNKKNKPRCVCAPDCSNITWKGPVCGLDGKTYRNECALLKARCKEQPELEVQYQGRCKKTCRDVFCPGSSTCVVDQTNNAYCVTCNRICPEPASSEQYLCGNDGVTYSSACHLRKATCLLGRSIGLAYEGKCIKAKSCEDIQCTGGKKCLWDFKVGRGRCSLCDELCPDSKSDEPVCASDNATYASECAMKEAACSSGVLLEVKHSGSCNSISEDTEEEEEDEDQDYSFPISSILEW

[6] = target: Fibroblast growth factor 2 (Homo sapiens) (UniProt P09038); experiment: basic fibroblast growth factor binding to printed compounds – biochemical, small-molecule microarray, 635/667 nm fluorescence, primary screen (AID 1133); details: FGF2, fluorescence 635/667, higher = more signal
Sequence of Fibroblast growth factor 2 (Homo sapiens) (P09038 whole entry, looked up): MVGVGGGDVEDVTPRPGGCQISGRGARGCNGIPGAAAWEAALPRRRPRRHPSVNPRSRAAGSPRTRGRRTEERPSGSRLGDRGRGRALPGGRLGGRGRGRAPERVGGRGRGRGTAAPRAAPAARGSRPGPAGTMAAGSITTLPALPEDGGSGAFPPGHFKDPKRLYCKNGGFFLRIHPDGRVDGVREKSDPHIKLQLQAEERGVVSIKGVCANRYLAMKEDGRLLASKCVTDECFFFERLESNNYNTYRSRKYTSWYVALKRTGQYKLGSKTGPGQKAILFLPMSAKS

[7] = JC-1 mitochondrial potential readout, lung cancer cells – cell-based, A549, JC-1 fluorescence, basal, 24 h, 100 nL, profiling panel (AID 1138); details: higher = more signal;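 further: A549 lung adenocarcinoma cells under basal conditions with no added stimulus; test concentration not given here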
[8] = system: Lefty1; experiment: Lefty1 protein binding to printed compounds – biochemical, small-molecule microarray, 635/667 nm fluorescence, primary screen (AID 1139); details: fluorescence 635/667, higher = more signal
[9] = system: wheat germ agglutinin (Triticum aestivum), Alexa647-labelled; experiment: Alexa647-WGA lectin binding to printed small molecules – biochemical, small-molecule microarray, 635/667 nm fluorescence, artefact control for SMM control-protein annotation, profiling panel (AID 1140); details: WGA-A647 binding, 635 nm fluorescence, higher = more signal;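 further: score merges 667 nm feature emission with signal to noise over triplicate slides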
[10] = target: Luciferin 4-monooxygenase (Photinus pyralis) (UniProt P08659); experiment: inhibition of purified Photinus pyralis luciferase – biochemical, luminescence, purified enzyme, 2006 set, primary screen (AID 1141); details: purified firefly luciferase, SteadyGlo luminescence, 30 min; higher = more signal, called active from +8 up or from −8 down;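 further: cell-free assay with purified firefly luciferase at 100 ng per well in PBS; test concentration not given here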
Sequence of Luciferin 4-monooxygenase (Photinus pyralis) (P08659 whole entry, looked up): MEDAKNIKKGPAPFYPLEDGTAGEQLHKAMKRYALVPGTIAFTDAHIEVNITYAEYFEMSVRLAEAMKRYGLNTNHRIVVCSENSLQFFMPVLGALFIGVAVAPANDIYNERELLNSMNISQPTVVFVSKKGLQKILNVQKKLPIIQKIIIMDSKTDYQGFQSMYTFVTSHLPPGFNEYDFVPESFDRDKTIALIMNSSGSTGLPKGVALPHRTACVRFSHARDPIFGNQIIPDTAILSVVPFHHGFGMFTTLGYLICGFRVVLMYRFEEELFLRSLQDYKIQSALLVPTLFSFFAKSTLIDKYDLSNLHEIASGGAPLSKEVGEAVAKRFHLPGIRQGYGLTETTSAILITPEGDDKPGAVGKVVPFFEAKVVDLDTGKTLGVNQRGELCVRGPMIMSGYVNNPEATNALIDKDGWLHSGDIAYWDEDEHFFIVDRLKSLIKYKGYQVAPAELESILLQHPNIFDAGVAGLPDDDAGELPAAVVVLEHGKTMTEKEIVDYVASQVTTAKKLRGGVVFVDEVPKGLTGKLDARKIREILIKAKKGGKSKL

[11] = system: Wnt5a (protein binding on small-molecule microarray); experiment: small molecules binding Wnt5a protein – biophysical, small-molecule microarray, 635/667 nm fluorescence, primary screen (AID 1142); details: 635 nm fluorescence, higher = more signal;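 further: fluorescence read at 667 nm with signal to noise per printed feature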
[12] = ATP-based viability of Huh7 replicon cells – cell-based, CellTiter-Glo luminescence, basal, 48 h, cytotoxicity control for HCV replication inhibitor project, primary screen (AID 1143); details: higher = more signal, called active from +8 up or from −8 down;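 further: Huh7 hepatoma cells carrying a hepatitis C replication reporter with no stimulus; test concentration not given here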
[13] = Pseudomonas biofilm growth suppression – PAO1 strain, BacTiter-Glo luminescence, LB-PBS, primary screen (AID 1144); details: P. aeruginosa PAO1 biofilm, 12 h, higher = more signal
[14] = basal CRE-LacZ reporter activity in PC12 – cell-based, unstimulated, primary screen (AID 1145); details: no forskolin, luminescence, 4.5 h, higher = more signal, called active from +8 up or from −8 down
[15] = forskolin-driven CRE-LacZ activity in PC12 – cell-based, CRE-LacZ reporter, forskolin-stimulated, primary screen (AID 1146); details: luminescence, 4.5 h, higher = more signal, called active from +8 up or from −8 down;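 further: PC12 cells with 6xCRE LacZ reporter stimulated by forskolin 10 µM; beta-galactosidase reporter signal reflecting CREB driven transcription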
[16] = target: Streptavidin (Streptomyces avidinii) (UniProt P22629); experiment: compounds binding control protein streptavidin – biophysical, small-molecule microarray, 635/667 nm fluorescence, artefact control for SMM compound annotation, primary screen (AID 1147); details: higher = more signal;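 further: signal reflects streptavidin binding to arrayed compounds as a control protein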
Sequence of Streptavidin (Streptomyces avidinii) (P22629 whole entry, looked up): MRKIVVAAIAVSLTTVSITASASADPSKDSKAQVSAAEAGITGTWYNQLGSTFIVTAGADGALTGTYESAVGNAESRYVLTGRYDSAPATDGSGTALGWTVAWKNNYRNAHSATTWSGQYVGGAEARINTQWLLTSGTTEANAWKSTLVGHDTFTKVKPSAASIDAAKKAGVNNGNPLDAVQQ

[17] = probe aInhba binding on compound microarray – biochemical, small-molecule microarray, 635/667 nm fluorescence, primary screen (AID 1148); details: higher = more signal;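 further: score merges 667nm spot fluorescence with signal-to-noise for antibody binding to printed compounds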
[18] = target: Torsin-1A (Homo sapiens) (UniProt O14656); experiment: TOR1A wild-type binding on microarray – cell lysate, small-molecule microarray, lysate, 635/667 nm, primary screen (AID 1149); details: COS7 hTOR1A-WT lysate, 635 nm fluorescence, higher = more signal
Sequence of Torsin-1A (Homo sapiens) (O14656 whole entry, looked up): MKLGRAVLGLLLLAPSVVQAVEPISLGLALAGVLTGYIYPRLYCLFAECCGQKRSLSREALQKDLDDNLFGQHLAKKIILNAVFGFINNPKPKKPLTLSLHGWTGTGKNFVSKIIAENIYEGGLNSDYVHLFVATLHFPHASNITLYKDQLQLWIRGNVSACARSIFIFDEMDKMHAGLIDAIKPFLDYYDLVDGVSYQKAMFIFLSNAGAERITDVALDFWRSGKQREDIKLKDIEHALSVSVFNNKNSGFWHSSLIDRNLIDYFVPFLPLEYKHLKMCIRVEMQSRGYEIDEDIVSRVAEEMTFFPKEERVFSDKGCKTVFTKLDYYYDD

[19] = target: Torsin-1A (Homo sapiens) (UniProt O14656); experiment: torsin A mutant lysate binding on microarrays – cell lysate, small-molecule microarray, COS7 lysate, 635/667 nm fluorescence, primary screen (AID 1150); details: COS7 hTOR1A mutant lysate, 635 nm fluorescence, higher = more signal;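 further: score pools 667 nm emission and signal to noise measuring lysate protein binding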
[20] = system: Sonic hedgehog protein (Shh); experiment: Sonic hedgehog microarray binding compounds – biochemical, small-molecule microarray, 635/667 nm fluorescence, primary screen (AID 1151); details: 635 nm fluorescence, higher = more signal;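 further: Shh protein binding to compounds spotted on small-molecule microarray slides; score combines spot fluorescence intensity with signal-to-noise across triplicate slides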

Compound | composite z-score [1] | composite z-score [2] | composite z-score [3] | composite z-score [4] | composite z-score [5] | composite z-score [6] | z-score [7] | composite z-score [8] | composite z-score [9] | z-score [10] | composite z-score [11] | z-score [12] | z-score [13] | z-score [14] | z-score [15] | composite z-score [16] | composite z-score [17] | composite z-score [18] | composite z-score [19] | composite z-score [20]
COCCCNC(=O)[C@@]1(Sc2ccc(C)cc2)CC(=O)N(C2CCCCC2)[C@@H]1c1ccc(CO)cc1I | 1.74 | 1.18 | 0.737 | 0.922 | 1.09 | 0.659 | 0.816 | 0.136 | 0.814 | 0.235 (inactive) | 0.0699 | -1.41 (inactive) | 0.134 (inactive) | -0.258 (inactive) | 1.17 (inactive) | 0.404 | 0.541 | 0.0619 | 0.401 | 0.993
COc1ccc(CCNC(=O)[C@@]2(Sc3ccc(C)cc3)CC(=O)N(Cc3cc(C(F)(F)F)cc(C(F)(F)F)c3)[C@@H]2c2ccc(CO)cc2)cc1 | -0.588 | -1.49 | -0.545 | -1.07 | -1.83 | -2.57 | -0.138 | -1.25 | 0.0191 | -0.877 (inactive) | -0.668 | 0.305 (inactive) | 0.731 (inactive) | 0.495 (inactive) | 0.84 (inactive) | -0.959 | -0.127 | -1.43 | -1.53 | -2.14
C=C(/C(=C/C[C@@H](OC(C)=O)c1ccccc1OCCO)c1cc(C(=O)OC)ccc1OC)C(C)C | 1.37 | 0.136 | 0.0593 | -0.0872 | 0.425 | 0.212 | 1.68 | 0.282 | 0.368 | -1.47 (inactive) | 0.332 | -1.94 (inactive) | 0.217 (inactive) | 16.2 (active) | -0.37 (inactive) | -0.576 | -0.024 | 0.212 | -0.461 | 1.02
CC(C)C[C@@H]1NC(=O)[C@H]2C[C@@H](C(=O)NCCCCCCNC(=O)CS)[C@@H](c3ccc(O)cc3)N2C1=O | 2.26 | 1.22 | 0.87 | 0.0675 | 1.3 | 1.78 | -1.02 | 0.543 | 0.0059 | -0.938 (inactive) | 0.472 | 1.03 (inactive) | -1.02 (inactive) | -0.805 (inactive) | -0.732 (inactive) | -0.406 | -0.179 | 1 | 0.766 | 1.84
CCOC(=O)C[C@H]1[C@H](OC(=O)c2ccc(C(=O)c3ccccc3)cc2)[C@@H](NC(=O)c2ccc3ccccc3c2)c2cc(OCCCO)ccc2N1C(=O)c1ccc2ccccc2n1 | 0.565 | 0.578 | 0.44 | 0.892 | 0.331 | 0.851 | 2.1 | 0.704 | 0.0601 | -0.818 (inactive) | 0.289 | 0.311 (inactive) | -0.0217 (inactive) | -0.244 (inactive) | -0.643 (inactive) | 0.129 | -0.0774 | 0.182 | 0.819 | 0.94
NC(=O)[C@@]1(CCS(=O)(=O)c2ccccc2)COC(c2ccc(OCCCO)cc2)=N1 | 0.329 | -0.201 | -0.0683 | 0.294 | 0.112 | -0.0653 | -0.492 | -0.643 | 1.05 | -0.188 (inactive) | 0.375 | -1.5 (inactive) | 1.59 (inactive) | 0.148 (inactive) | -1.35 (inactive) | 0.447 | -0.0044 | -0.0756 | 0.324 | -0.463
COc1ccc([Si](C)(C)[C@H]2[C@H](CC(=O)N3Cc4ccccc4C[C@H]3CO)O[C@@]3(C(=O)N(Cc4cccc(N5C(=O)c6cccc7cccc5c67)c4)c4ccccc43)[C@@H]2C)cc1 | 0.577 | 1.16 | 0.463 | -0.0297 | 1.18 | 1.59 | 1.03 | 1.53 | 0.108 | -1.53 (inactive) | 0.862 | -4.55 (inactive) | -0.765 (inactive) | 11 (active) | -1.41 (inactive) | 0.159 | -0.0107 | 1.39 | 0.736 | 2.23
CCCCC(=C=CC[C@@H](O)c1cccc(OCCO)c1)CCO | -0.378 | -0.437 | -0.0962 | 0.449 | 0.242 | 0.154 | 0.613 | 0.448 | 0.771 | -0.656 (inactive) | 0.0999 | -0.562 (inactive) | -0.564 (inactive) | 3.5 (inactive) | -0.468 (inactive) | 1.42 | -0.188 | -1.33 | -0.828 | 0.364
CCCCCN1CC=CC23O[C@@H]4C=CCOC(=O)[C@@H]4[C@H]2C(=O)N(CCCCCO)[C@@H]3C1=O (stereo not given in full) | 0.584 | -0.465 | 0.0875 | -1.87 | -0.232 | -0.486 | -0.465 | 0.604 | 0.0764 | 0.517 (inactive) | -0.659 | -0.211 (inactive) | -1.51 (inactive) | -1.45 (inactive) | -0.151 (inactive) | -0.735 | -0.213 | 0.459 | 2.16 | 0.32
NCCCC[C@@H]1NC(=O)[C@H]2C[C@@H](C(=O)NCc3ccc(F)cc3)[C@@H](c3cccc(OCCO)c3)N2C1=O | 2.48 | 1.23 | 0.0858 | 0.763 | 1.32 | 1.62 | -1.7 | 1.56 | 0.231 | -0.434 (inactive) | 0.334 | -0.262 (inactive) | -0.862 (inactive) | 0.0084 (inactive) | -0.583 (inactive) | -0.0648 | 0.122 | 0.608 | 1.48 | 2.07
